Article PMC7826789 (International Journal of Molecular Sciences, 2021)

How the values were obtained:
Settings in all cases: Compound Concentration (nM):1000
KIT-autoinhibited = test system: KIT-autoinhibited
KIT = test system: KIT
LATS1 = test system: LATS1
LATS2 = test system: LATS2
LCK = test system: LCK
LIMK1 = test system: LIMK1
LIMK2 = test system: LIMK2
LKB1 = test system: T1, LKB1
T1 construct: gene STK11

LOK = test system: T2, LOK
T2 construct: gene STK10

LRRK2(G2019S) = test system: LRRK2(G2019S)
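Note: KINOMEscan scanMAX binding as percent activity remaining versus control; lower means stronger binding.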

Row | Structure (SMILES) | Percent Control (KIT-autoinhibited) | Percent Control (KIT) | Percent Control (LATS1) | Percent Control (LATS2) | Percent Control (LCK) | Percent Control (LIMK1) | Percent Control (LIMK2) | Percent Control (LKB1) | Percent Control (LOK) | Percent Control (LRRK2(G2019S))
1 | CCS(=O)(=O)c1ccc(OC)c(Nc2ncc(-c3cccc(OC)c3)o2)c1 [GW580509X] | 20% | 9.1% | 100% | 100% | 46% | 100% | 100% | 100% | 100% | 100%
2 | CCn1c(-c2nonc2N)nc2c(C#CC(C)(C)O)nc(OCCNC)cc21.Cl [GSK949675] | 100% | 100% | 65% | 11% | 100% | 100% | 100% | 70% | 100% | 100%
3 | O=C1Nc2ccc(C(=O)c3ccco3)cc2C1=Cc1cc(Cl)c(O)c(Cl)c1 [GW406108X] | 82% | 62% | 100% | 92% | 89% | 100% | 100% | 100% | 94% | 6.9%
4 | CC(C)COC(=O)c1ccc2c(c1)/C(=C/Nc1ccc(S(N)(=O)=O)cc1)C(=O)N2 [GW416981X] | 85% | 100% | 100% | 91% | 100% | 100% | 100% | 100% | 100% | 36%
5 | Cl.c1ccc(Cc2nc3ccc(Nc4ncnc5ccccc45)cc3[nH]2)cc1 [GR269666A] | 100% | 94% | 100% | 100% | 88% | 100% | 100% | 100% | 100% | 100%
6 | COc1cc(C)c(N(C)C(=O)CN(C)C)cc1Nc1nc(Nc2cccc(F)c2C(N)=O)c2cc[nH]c2n1 [GSK2219385] | 100% | 100% | 100% | 80% | 100% | 100% | 96% | 83% | 100% | 8.8%
7 | COc1ccc2cc(-c3c(-c4ccncc4)nc(-c4ccc(S(C)(=O)=O)cc4C)n3C)ccc2c1 [SB-633825] | 91% | 74% | 67% | 70% | 54% | 74% | 29% | 100% | 1.3% | 90%
8 | Nc1ncnc2occ(-c3ccc(NC(=O)Nc4cc(C(F)(F)F)ccc4F)cc3)c12 [GW770249X] | 31% | 0% | 100% | 91% | 25% | 100% | 94% | 83% | 0.4% | 81%
9 | COc1cc2ncn(-c3cc(O[C@H](C)c4ccccc4Cl)c(C(N)=O)s3)c2cc1OC [GSK237701A] | 100% | 49% | 99% | 86% | 52% | 100% | 54% | 75% | 0.3% | 69%
